Reference: PubChem BioAssay (NCI)
Compounds without any hit were thinned out: in the full panel of roughly 79,000, 15% have a hit. The source made the active and inactive calls. No stated cut-off is given here; in the data, active means growth inhibition above about 70%; inactive means the rest.

Columns and labels:
[1] = NCI Yeast Anticancer Drug Screen. Data for the wt1 strain (AID 149);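 further: 0% = growth of vehicle-treated wt1 cultures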; conditions: S. cerevisiae wt1 strain (SPY 50644) growth inhibition, stronger effect = higher value
Method in brief: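 Measured: growth of wt1 yeast under compound versus vehicle treatment, reported as inhibition.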

[2] = NCI Yeast Anticancer Drug Screen. Data for the rad50EPP+ strain (AID 151);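 further: 0% = growth of vehicle-treated control cultures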; conditions: S. cerevisiae rad50 mutant strain, stronger effect = higher value
Method in brief: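 Measured: growth inhibition of rad50EPP+ yeast. Reference: vehicle-treated controls. Screen uses strains with defined genetic alterations in DNA damage repair or cell cycle control.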

[3] = NCI Yeast Anticancer Drug Screen. Data for the mgt1 strain (AID 153); conditions: S. cerevisiae mgt1 mutant growth inhibition, stronger effect = higher value
Method in brief: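 Compounds were applied to mgt1 mutant yeast, and growth was then compared against vehicle-treated control cultures to give percent inhibition.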

[4] = NCI Yeast Anticancer Drug Screen. Data for the rad50 strain (AID 155);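 further: 0% = growth of vehicle-only cultures of the same strain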; conditions: S. cerevisiae rad50 strain growth inhibition, stronger effect = higher value
Method in brief: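 Growth of the mutant yeast was measured after compound exposure and referenced to vehicle-treated cultures.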

[5] = NCI Yeast Anticancer Drug Screen. Data for the mec2-1 strain (AID 157); conditions: S. cerevisiae mec2-1 strain, stronger effect = higher value
Method in brief: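 Compounds were applied to mec2-1 yeast cells. Their growth was then compared with that of vehicle-treated cultures to give growth inhibition.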

[6] = NCI Yeast Anticancer Drug Screen. Data for the rad14 strain (AID 159);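 further: 0% = growth of vehicle-treated control cultures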; conditions: S. cerevisiae rad14 strain growth inhibition, stronger effect = higher value
Method in brief: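 Here, inhibition of yeast growth was measured after compound exposure, using a strain with a genetic defect in DNA damage repair and vehicle-treated cultures as the reference.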

[7] = NCI Yeast Anticancer Drug Screen. Data for the sgs1 mgt1 strain (AID 161);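 further: 0% = growth of cultures given vehicle only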; conditions: S. cerevisiae sgs1 mgt1 strain, stronger effect = higher value
Method in brief: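 Compounds are added to genetically altered yeast, and growth is compared with cultures given vehicle alone to give percent inhibition.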

[8] = NCI Yeast Anticancer Drug Screen. Data for the CLN2oe strain (AID 163);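 further: 0% = growth of vehicle-only control cultures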; conditions: S. cerevisiae CLN2oe strain, stronger effect = higher value
Method in brief: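 Cells of an engineered yeast line with disturbed cell-cycle regulation are treated with compound. Inhibition of growth is then calculated relative to the vehicle-treated reference.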

[9] = NCI Yeast Anticancer Drug Screen. Data for the cln2 rad14 strain (AID 165);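 further: 0% = growth equal to vehicle treated cultures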; conditions: S. cerevisiae cln2 rad14 strain, stronger effect = higher value
Method in brief: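 Strain: cln2 rad14 yeast, altered in cell cycle control and DNA damage repair. Read-out: growth inhibition vs vehicle.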

[10] = NCI Yeast Anticancer Drug Screen. Data for the bub3 strain (AID 167); conditions: S. cerevisiae bub3 mutant strain, stronger effect = higher value
Method in brief: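 Whole-cell yeast assay. The mutant strain was incubated with compounds, and growth inhibition was determined by comparison with vehicle-treated cells.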

[11] = NCI Yeast Anticancer Drug Screen. Data for the wt2 strain (AID 169);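 further: 0% = growth of vehicle-treated yeast cultures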; conditions: S. cerevisiae wt2 strain growth inhibition, stronger effect = higher value
Method in brief: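 Growth of compound-treated yeast is measured and expressed as inhibition relative to vehicle-only controls.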

[12] = NCI Yeast Anticancer Drug Screen. Data for the mlh1 strain (AID 171);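 further: 0% = growth of vehicle-treated control cultures of the same strain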; conditions: S. cerevisiae mlh1 strain growth inhibition, stronger effect = higher value
Method in brief: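 Test agents were incubated with yeast bearing a defined DNA damage repair or cell cycle control alteration; values are growth inhibition normalised to vehicle-treated cultures.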

[13] = NCI Yeast Anticancer Drug Screen. Data for the sgs1 strain (AID 173);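 further: 0% = growth of vehicle-only control cultures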; conditions: S. cerevisiae sgs1 mutant, stronger effect = higher value
Method in brief: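 Strain with an altered DNA repair or cell cycle pathway exposed to compound. Growth then measured. Value = inhibition versus vehicle control.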

[14] = NCI Yeast Anticancer Drug Screen. Data for the rad18 strain (AID 177); conditions: S. cerevisiae rad18 mutant growth inhibition, stronger effect = higher value
Method in brief: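 DNA-repair-defective yeast; compound treatment; growth inhibition scored against vehicle.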

[15] = NCI Yeast Anticancer Drug Screen. Data for the rad52 strain (AID 147);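 further: 0% = growth of vehicle-treated control cultures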; conditions: S. cerevisiae rad52 mutant growth inhibition, stronger effect = higher value
Method in brief: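 Growth of repair-deficient yeast cells was compared between compound-treated and vehicle-treated cultures to give percent inhibition.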

[16] = NCI Yeast Anticancer Drug Screen. Data for the mlh1 rad18 strain (AID 175); conditions: S. cerevisiae mlh1 rad18 strain growth inhibition, stronger effect = higher value
Method in brief: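 A repair-deficient yeast strain is exposed to test compound, and growth is scored relative to vehicle-treated controls.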

[17] = at 5.0 µM (retest, dose inferred, filed as 0.5)
[18] = at 50.0 µM (retest, dose inferred, filed as 5.0)

Measured: growth inhibition

COc1cc2ccnc(-c3c4ccccc4c(N)c4c(OC)c(OC)ccc34)c2cc1OC
inactive: [1]; at 1.2 µM -4% | [1]; at 3.7 µM -5% | [1]; at 11.0 µM -5% | [1]; at 33.0 µM -4% | [1]; at 100.0 µM 30% | [2]; at 1.2 µM 0% | [2]; at 3.7 µM 11% | [2]; at 11.0 µM 22% | [2]; at 33.0 µM 31% | [2]; at 100.0 µM 49% | [3]; at 1.2 µM -1% | [3]; at 3.7 µM -1% | [3]; at 11.0 µM 0% | [3]; at 33.0 µM 2% | [3]; at 100.0 µM 50% | [4]; at 1.2 µM 16% | [4]; at 3.7 µM 50% | [4]; at 50.0 µM 19.3% | [5]; at 1.2 µM -1% | [5]; at 3.7 µM 2% | [5]; [17] 33% | [5]; at 11.0 µM 1% | [5]; at 33.0 µM 7% | [5]; [18] 33% | [5]; at 50.0 µM -2.3% | [5]; at 100.0 µM 46% | [6]; at 1.2 µM 1% | [6]; at 3.7 µM 1% | [6]; at 11.0 µM 3% | [6]; at 33.0 µM 8% | [6]; at 100.0 µM 43% | [7]; [17] 24% | [7]; [18] 24% | [7]; at 50.0 µM -13.9% | [8]; at 1.2 µM -1% | [8]; at 3.7 µM 7% | [8]; at 11.0 µM 9% | [8]; at 33.0 µM 17% | [8]; at 100.0 µM 37% | [9]; [17] 22% | [9]; [18] 22% | [9]; at 50.0 µM 10.8% | [10]; at 1.2 µM -5% | [10]; at 3.7 µM 1% | [10]; [17] -3% | [10]; at 11.0 µM 9% | [10]; at 33.0 µM -4% | [10]; [18] -3% | [10]; at 50.0 µM 6.45% | [10]; at 100.0 µM 24% | [11]; at 1.2 µM -2% | [11]; at 3.7 µM -2% | [11]; at 11.0 µM -2% | [11]; at 33.0 µM 4% | [11]; at 100.0 µM 47% | [12]; at 1.2 µM -4% | [12]; at 3.7 µM -2% | [12]; at 11.0 µM 0% | [12]; at 33.0 µM 2% | [12]; at 100.0 µM 52% | [13]; at 1.2 µM -1% | [13]; at 3.7 µM 1% | [13]; at 11.0 µM 6% | [13]; at 33.0 µM 23% | [14]; at 1.2 µM 0% | [14]; at 3.7 µM -5% | [14]; at 11.0 µM 8% | [14]; at 33.0 µM 31%
active: [4]; [17] 78% | [4]; at 11.0 µM 77% | [4]; at 33.0 µM 90% | [4]; [18] 78% | [4]; at 100.0 µM 94% | [13]; at 100.0 µM 70% | [14]; at 100.0 µM 74%

CC(=O)OC1CC2C(C)(C)C(=O)C=C[C@]2(C)C2CCC3(C)C(=CCC3[C@H](CO)C[C@H](O)C(=O)C(C)(C)O)[C@]12C (stereo partly drawn)
active: [15]; at 100.0 µM 81% | [3]; at 33.0 µM 90% | [3]; at 100.0 µM 94% | [7]; [18] 93% | [7]; at 50.0 µM 88.8% | [8]; at 100.0 µM 82% | [11]; at 33.0 µM 86% | [11]; at 100.0 µM 95% | [12]; at 33.0 µM 86% | [12]; at 100.0 µM 92% | [13]; at 33.0 µM 87% | [13]; at 100.0 µM 93% | [14]; at 100.0 µM 74%
inactive: [15]; at 1.2 µM -7% | [15]; at 3.7 µM -4% | [15]; at 11.0 µM -3% | [15]; at 33.0 µM 11% | [2]; at 1.2 µM -34% | [2]; at 3.7 µM -35% | [2]; at 11.0 µM -39% | [2]; at 33.0 µM -39% | [2]; at 100.0 µM -31% | [3]; at 1.2 µM -26% | [3]; at 3.7 µM -34% | [3]; at 11.0 µM 53% | [4]; at 1.2 µM -5% | [4]; at 3.7 µM -18% | [4]; [17] -14% | [4]; at 11.0 µM -16% | [4]; at 33.0 µM 6% | [4]; [18] 23% | [4]; at 50.0 µM 44.9% | [4]; at 100.0 µM 62% | [5]; at 1.2 µM -56% | [5]; at 3.7 µM -56% | [5]; [17] -10% | [5]; at 11.0 µM -77% | [5]; at 33.0 µM -40% | [5]; [18] 12% | [5]; at 50.0 µM 42.8% | [5]; at 100.0 µM 53% | [7]; [17] 35% | [8]; at 1.2 µM -41% | [8]; at 3.7 µM -14% | [8]; at 11.0 µM -7% | [8]; at 33.0 µM 0% | [9]; [17] 32% | [9]; [18] 43% | [9]; at 50.0 µM 26.6% | [11]; at 1.2 µM -32% | [11]; at 3.7 µM -18% | [11]; at 11.0 µM 50% | [12]; at 1.2 µM -35% | [12]; at 3.7 µM -23% | [12]; at 11.0 µM 39% | [13]; at 1.2 µM -34% | [13]; at 3.7 µM -5% | [13]; at 11.0 µM 60% | [16]; [17] -6% | [16]; [18] 39% | [16]; at 50.0 µM 26.1% | [14]; at 1.2 µM -21% | [14]; at 3.7 µM -21% | [14]; at 11.0 µM -17% | [14]; at 33.0 µM 3%

Cc1ccccc1N=Cc1cc(Cl)ccc1O
active: [1]; at 100.0 µM 75% | [2]; at 100.0 µM 85% | [3]; at 100.0 µM 89% | [4]; at 100.0 µM 98% | [10]; at 100.0 µM 90% | [11]; at 100.0 µM 73% | [12]; at 100.0 µM 87% | [13]; at 100.0 µM 92% | [14]; at 100.0 µM 92%
inactive: [1]; at 1.2 µM -4% | [1]; at 3.7 µM -5% | [1]; at 11.0 µM -7% | [1]; at 33.0 µM 7% | [2]; at 1.2 µM 3% | [2]; at 3.7 µM 18% | [2]; at 11.0 µM 35% | [2]; at 33.0 µM 58% | [3]; at 1.2 µM -1% | [3]; at 3.7 µM -4% | [3]; at 11.0 µM -2% | [3]; at 33.0 µM 14% | [4]; at 1.2 µM -5% | [4]; at 3.7 µM -1% | [4]; [17] -74% | [4]; at 11.0 µM 10% | [4]; at 33.0 µM 44% | [4]; [18] 66% | [4]; at 50.0 µM 51.3% | [5]; at 1.2 µM 1% | [5]; at 3.7 µM -1% | [5]; [17] -7% | [5]; at 11.0 µM 1% | [5]; at 33.0 µM 2% | [5]; [18] 16% | [5]; at 50.0 µM 35.7% | [5]; at 100.0 µM 53% | [7]; [17] -13% | [7]; [18] 44% | [7]; at 50.0 µM 26.5% | [8]; at 1.2 µM 2% | [8]; at 3.7 µM 3% | [8]; at 11.0 µM 8% | [8]; at 33.0 µM 12% | [8]; at 100.0 µM 60% | [9]; [17] -32% | [9]; [18] -16% | [9]; at 50.0 µM -13.1% | [10]; at 1.2 µM -6% | [10]; at 3.7 µM -4% | [10]; [17] -68% | [10]; at 11.0 µM -1% | [10]; at 33.0 µM 16% | [10]; [18] -4% | [10]; at 50.0 µM 42% | [11]; at 1.2 µM -1% | [11]; at 3.7 µM 0% | [11]; at 11.0 µM -1% | [11]; at 33.0 µM 2% | [12]; at 1.2 µM 7% | [12]; at 3.7 µM -5% | [12]; at 11.0 µM 0% | [12]; at 33.0 µM 22% | [13]; at 1.2 µM -2% | [13]; at 3.7 µM -3% | [13]; at 11.0 µM 4% | [13]; at 33.0 µM 20% | [16]; [17] -73% | [16]; [18] 18% | [16]; at 50.0 µM 67% | [14]; at 1.2 µM -6% | [14]; at 3.7 µM 2% | [14]; at 11.0 µM 9% | [14]; at 33.0 µM 23%
